Source: the supplement of paper PMC8866396
± gives the standard deviation of the averaged measurements.

Columns and labels:
IL-6-GFP PC-9GR = assay: cell viability (CCK-8 OD) relative to DMSO control (fraction of control); higher = more viable cells; conditions: compound concentration: 10 uM; treatment time: 48 h
Procedure, shortened: (§1)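 Each well's viability is its CCK-8 optical density divided by that of the vehicle control well. The cells, PC-9 and PC-9GR lung cancer lines overexpressing IL-6-GFP from a lentiviral construct, were seeded at 3000 cells/well in 96-well plates and exposed for 48 h to each compound of a purchased 510-compound library at a final 10 μM, in two independent replicates.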

IL-6-GFP PC-9 = assay: as above; conditions: compound concentration: 10 uM; treatment time: 48 h
Procedure, shortened: as §1

Row | SMILES | cell viability (IL-6-GFP PC-9GR) | cell viability (IL-6-GFP PC-9)
1 | N.N.O=C([O-])C1(C(=O)[O-])CCC1.[Pt+2] [Carboplatin] | 1.19 ± 0.012 | 1.12 ± 0.074
2 | Nc1nc(Cl)nc2c1ncn2C1CC(O)C(CO)O1 (stereo unspecified) [Cladribine] | 0.941 ± 0.059 | 0.762 ± 0.076
3 | CCC(=O)NS(=O)(=O)c1ccc(-c2c(-c3ccccc3)noc2C)cc1 [Parecoxib] | 1.06 ± 0.1 | 1.26 ± 0.014
4 | COc1cc(N2CCC(N3CCN(C)CC3)CC2)ccc1Nc1ncc(Cl)c(Nc2ccccc2P(C)(C)=O)n1 | 0.688 ± 0.15 | 0.41 ± 0.083
5 | CCN1CCN(Cc2ccc(Nc3ncc(F)c(-c4cc(F)c5nc(C)n(C(C)C)c5c4)n3)nc2)CC1.CS(=O)(=O)O | 0.42 ± 0.27 | 0.415 ± 0.016
6 | CN(C)C(=O)c1cc2cnc(Nc3ccc(N4CCNCC4)cn3)nc2n1C1CCCC1 [Ribociclib (LEE011)] | 1.29 ± 0.4 | 1.01 ± 0.029
7 | O=C(O)c1cc(N=Nc2ccc(S(=O)(=O)Nc3ccccn3)cc2)ccc1O [Sulfasalazine] | 1.41 ± 0.088 | 1.22 ± 0.16
8 | O=C([O-])c1cc(N=Nc2ccc(O)c(C(=O)[O-])c2)ccc1O.[Na+].[Na+] [Olsalazine Sodium] | 1.12 ± 0.053 | 1.25 ± 0.062
